CYP2C9 inhib – human CYP2C9 inhibition | CYP2C9 Supersomes, luciferin-H conversion, luminescence | actives 20% (n = 96,000) | AID 777 | P11712 | inhibition, % at 5 µM;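 active = blocking of liver enzyme CYP2C9 beyond about 50% at 5 µM, limit read from the data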
CYP2C19 inhib – inhibitors of human CYP2C19; P33261; CYP2C19 Supersomes, luciferin-H EGE luminescence, 30 min; inhibition, % at 5 µM; actives 21% (n = 96,000); AID 778;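 active = CYP2C19 inhibition above a set limit at 5 µM in the primary screen, cut at about 50% in these data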
Target sequence (P33261 whole entry, looked up): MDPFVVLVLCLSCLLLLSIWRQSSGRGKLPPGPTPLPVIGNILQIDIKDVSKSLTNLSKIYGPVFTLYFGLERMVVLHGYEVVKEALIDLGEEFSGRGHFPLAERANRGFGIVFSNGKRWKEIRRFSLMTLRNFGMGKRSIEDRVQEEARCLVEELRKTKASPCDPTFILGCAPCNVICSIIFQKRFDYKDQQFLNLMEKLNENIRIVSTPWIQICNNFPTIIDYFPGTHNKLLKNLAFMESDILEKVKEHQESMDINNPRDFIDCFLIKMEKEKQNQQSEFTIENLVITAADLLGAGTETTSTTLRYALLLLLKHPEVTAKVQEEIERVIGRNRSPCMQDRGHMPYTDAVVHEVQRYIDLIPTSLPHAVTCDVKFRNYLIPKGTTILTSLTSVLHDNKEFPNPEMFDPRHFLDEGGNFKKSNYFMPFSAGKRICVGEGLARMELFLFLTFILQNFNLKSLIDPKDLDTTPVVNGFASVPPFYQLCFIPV
CYP2C9 activ – CYP2C9 (human) activation. P11712. recombinant CYP2C9, luciferin-H conversion, luminescence; active compounds read high; factor 1 = untreated enzyme, 0 = blocked. activation factor at 5 µM. actives 1.4% (n = 96,000). AID 1024;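 active = activation factor of 2 or more for CYP2C9 at a 5 µM dose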
F-actin modifier – alters cytoskeleton assembly in HUVEC cells; HUVEC TNFa F-actin phalloidin imaging, high content; inhibition, % at 2 µM; actives 0.18% (n = 91,000); AID 836;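 active = inhibition above the batch mean plus 3 SD and confirmed as a hit by visual image inspection, cut at about 30% in these data, passing the limit was not always enough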
CYP2C19 act – activators of human cytochrome P450 2C19 | recombinant CYP2C19, luciferin-H EGE luminescence; active compounds read high; 0 = fully inhibited enzyme, 1 = untreated enzyme | P33261 | 96,000 tested, under 10 active | activation factor at 5 µM;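 active = activation factor of at least 2 at 5 µM in the primary screen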
E-sel TNF inh – blocks E-selectin expression induced by TNF alpha. HUVEC TNFa-induced E-selectin immunofluorescence, high content. AID 1246. inhibition, % at 2 µM. actives 0.71% (n = 120,000);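 active = inhibition above the batch mean plus 3 SD, and confirmed as a hit on visual image review, cut at about 43% in these data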
Each line names hits and unclear results; the compound was inactive in the other large screens. Compounds with a hit are over-represented: about 22% of the library has one in this group of screens.

COc1ccc(OC)c(N(CC(=O)Nc2ccccc2)S(C)(=O)=O)c1	CYP2C19 inhib 74, F-actin modifier 42 (no result: E-sel TNF inh)
COc1ccccc1CNC(=O)COC(=O)C1=COCCO1	CYP2C19 inhib 61
Cc1noc(C)c1CSc1nnnn1-c1ccc(Cl)cc1	CYP2C9 inhib 58, CYP2C19 inhib 99
COCCn1cnc2c1c(=O)n(CC(=O)OCC(=O)NCCCc1ccccc1)c(=O)n2Cc1ccccc1	none (no result: CYP2C9 inhib, CYP2C19 inhib, CYP2C9 activ, F-actin modifier, CYP2C19 act)
O=C(COc1ccccc1)NNc1c2ccccc2nc2ccccc12	CYP2C9 activ 3.2
N#CC1=C(N)n2c(s/c(=C\c3ccco3)c2=O)=C(C#N)C1c1ccco1 (stereo not drawn)	CYP2C9 inhib 51
Cc1ccc(CSCC(=O)N2CCN(Cc3ccc4c(c3)OCO4)CC2)cc1	none (no result: CYP2C9 inhib, CYP2C19 inhib, CYP2C9 activ, CYP2C19 act)
CCN(CC)S(=O)(=O)c1ccc(NC2c3ccccc3C(=O)N2Cc2ccco2)cc1 (stereo not drawn)	CYP2C9 inhib 92 (no result: E-sel TNF inh)
Cc1ccc(S(=O)(=O)N2CCN(S(=O)(=O)c3ccc(C)cc3)C2c2ccccc2)cc1	CYP2C19 inhib 79
Cc1cccc(Nc2nnc(SCC(=O)c3ccc(Br)s3)s2)c1C	none (no result: CYP2C9 inhib, CYP2C19 inhib, CYP2C9 activ, F-actin modifier, CYP2C19 act)
CC(=O)c1cccc(NC2c3ncccc3C(=O)N2Cc2ccco2)c1 (stereo not drawn)	CYP2C19 inhib 83 (no result: F-actin modifier, E-sel TNF inh)
CC1CC(=O)c2cn3c(nc2C1)nc1ccccc13 (stereo not drawn)	none (no result: F-actin modifier)
O=C(C1CCCO1)N1CCN(Cc2nc3ccccc3c(=O)[nH]2)CC1 (stereo not drawn)	none
Cn1c(C(O)c2ccccc2F)nc(Cl)c1Cl (stereo not drawn)	none
COc1ccc(C)cc1S(=O)(=O)Nc1ccccc1C	CYP2C9 inhib 62, CYP2C19 inhib 85
O=C(NC1CCCC1)c1ccc(Br)o1	none (no result: F-actin modifier)
Cc1ccc(Nc2c([N+](=O)[O-])ccc3c2=NC2(CCCCC2)N=3)cc1	none
C(=C\c1nc(N2CCCC2)c2ccccc2n1)/c1ccccc1	none (no result: CYP2C9 inhib, CYP2C19 inhib, CYP2C9 activ, F-actin modifier, CYP2C19 act)
CCCNC(=O)c1c(N)n(-c2cc(OC)cc(OC)c2)c2nc3ccccc3nc12	CYP2C9 inhib 70 (no result: F-actin modifier, E-sel TNF inh)
O=S(=O)(Cc1ccccc1)N1CCC(c2nc(-c3cccs3)no2)CC1	CYP2C9 inhib 68
CSCCC(NS(=O)(=O)c1cccs1)C(=O)NCc1ccc(C)cc1 (stereo not drawn)	none (no result: CYP2C9 inhib, CYP2C19 inhib, CYP2C9 activ, F-actin modifier, CYP2C19 act)
O=C(CCn1c(=O)c2sccc2n(CC(=O)NCc2ccco2)c1=O)NCc1ccccc1	CYP2C9 inhib 61
Cn1cccc1C(C(=O)NC1CCCCC1)N(C(=O)Cc1cccs1)C1CC1 (stereo not drawn)	CYP2C19 inhib 92
CCOc1ccccc1N1CSC2=C(C#N)C(c3c(OC)ccc4ccccc34)CC(=O)N2C1 (stereo not drawn)	CYP2C9 inhib 99.9, CYP2C19 inhib 75.1 (no result: E-sel TNF inh)
Cc1noc(C)c1CSc1nc2ccccc2n1CCc1ccccc1	CYP2C9 inhib 62, CYP2C19 inhib 63 (no result: E-sel TNF inh)
O=c1c2c(n3nnnc3n1Cc1ccccc1)-c1ccccc1CC21CCCC1	CYP2C9 inhib 72
COc1ccc2nc(NC(=O)CN3CCN(C)CC3)sc2c1	none
Cc1ccc(S(=O)(=O)N2CCCC2C(=O)Nc2nc3c(s2)CCCC3)cc1 (stereo not drawn)	CYP2C9 inhib 90
CCSC1=NC2(CCCCC2)Nc2sc3c(c21)CCCC3	CYP2C9 inhib 74.5, CYP2C19 inhib 62.7
Cc1cc(C)n(C(=O)CCCCCCCC(=O)n2nc(C)cc2C)n1	none (no result: CYP2C9 inhib, CYP2C19 inhib, CYP2C9 activ, CYP2C19 act)
CCc1ccc(OCC(=O)N/N=C/c2ccc(OS(=O)(=O)c3ccc(C)cc3)c(OC)c2)cc1	none (no result: CYP2C9 inhib, CYP2C19 inhib, CYP2C9 activ, F-actin modifier, CYP2C19 act)
CC(=O)CCCCn1c(=O)c2c(ncn2C)n(C)c1=O	CYP2C9 inhib 51
CCOC(=O)C1=C(C)NC(C)=C(C(=O)OCC)C1/C=C/c1ccccc1	CYP2C9 inhib 70.1, CYP2C19 inhib 68.4
O=C(CSc1nnc(CNC(=O)c2ccccc2F)o1)NCC1CCCO1 (stereo not drawn)	none
Cc1nn(Cc2cccc(F)c2)c(C)c1NC(=O)c1c([N+](=O)[O-])c(C)nn1C	CYP2C9 inhib 62, CYP2C19 inhib 76
Cc1ccc2nc(NC(=O)CCn3c(=O)sc4ccccc43)sc2c1	CYP2C9 inhib 58
COC(=O)c1c(NC(C)=O)sc(Cc2ccccc2)c1C	none
O/N=C1/CCCCc2sccc21	none (no result: F-actin modifier, E-sel TNF inh)

Compound activity deposited in PubChem by several laboratories.
